Pf Dd2 growth – blocks growth of Plasmodium falciparum Dd2 parasites; 94,000 compounds, 2.3% hits; P. falciparum Dd2 growth, SYBR Green, 72 h; hits give low values; activity change, % at 10 µM; AID 1159554; in the data active = activity change below about -80%; inconclusive = no clear call, values can overlap the other calls
C diff HTS – inhibitors of Clostridium difficile growth. 86,000 compounds, 0.25% hits. growth activity, negative = inhibition, % at 16 µg/mL (by protocol). Clostridium difficile clinical isolate growth, OD600, 24 h; hits give low values;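 active = mean growth activity at or below -80% and every replicate also at or below -80%; inconclusive = mean at or below -80% but some replicate above -80%; inactive = mean growth activity above -80%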;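 note: 0% = DMSO wells and -100% = levofloxacin 16 µg/mL wells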
T cruzi growth-1 – inhibitors of T. cruzi proliferation; T. cruzi beta-gal in NIH3T3, GalScreen luminescence, 90 h; inhibition, % at 8.34 µM; 77,000 compounds, 5.9% hits; AID 624255;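 active = mean inhibition above about 93%, with at least 55% of replicates each passing it, limit read from the data, passing the limit was not always enough; inconclusive = only one of those two conditions holds; inactive = neither condition holds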
T cruzi growth-2 – blocks T. cruzi growth in NIH3T3 host cells; shares compounds with T cruzi growth-1; T. cruzi beta-gal in NIH3T3, GalScreen luminescence, 90 h; inhibition, % at 8.35 µM; 5,600 compounds, 72% hits; AID 651739;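 active = mean replicate inhibition above about 95% and at least 55% of replicates individually reaching it, limit read from the data; inconclusive = only one of the two criteria is met; inactive = neither criterion is met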
T cruzi growth-3 – inhibitors of T. cruzi proliferation; inhibition, % at 2.09 µM; T. cruzi beta-gal in NIH3T3, GalScreen luminescence, 90 h; shares compounds with T cruzi growth-1; 5,600 compounds, 21% hits;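 active = mean inhibition above about 95%, with at least 55% of replicates also reaching it, limit read from the data; inconclusive = meets just one of the two conditions; inactive = meets neither condition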;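 note: plate controls were neutral control median for no effect and positive control median for full effect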
3T3 cytotox – NIH/3T3 (mouse) viability loss. shares compounds with T cruzi growth-1. NIH/3T3 viability, CellTiter-Glo ATP luminescence, 90 h. cytotoxicity (signal decrease), % at 8.35 µM. 5,600 compounds, 14% hits;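 active = mean signal decrease across replicates above about 35% based on untreated-well scatter, with enough replicates individually passing, limit read from the data; inconclusive = no rule stated though some were filed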;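 note: 0% = median of neutral control wells and 100% = median of positive control wells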
3T3 cytotox 2 – NIH/3T3 (mouse) viability loss; shares compounds with T cruzi growth-1; inhibition, % at 24.9 µM; NIH/3T3 viability, CellTiter-Glo ATP luminescence, 90 h; 5,600 compounds, 56% hits;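 active = mean loss of cell viability signal at or above a set limit, and enough replicates individually reaching it; inconclusive = meets only the mean limit or only the replicate share; inactive = meets neither condition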;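 note: 0% = median of neutral control wells and 100% = median of positive control wells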
* = called active by the depositor; ? = inconclusive; . = not tested or not shown; ! = not active in a repeat. Shown are actives, neighbours in structure and some others; about 6.8% of the full set was active somewhere.

SMILES	Pf Dd2 growth	C diff HTS	T cruzi growth-1	T cruzi growth-2	T cruzi growth-3	3T3 cytotox	3T3 cytotox 2
CCCNC(=O)N1[C@H](CO)[C@@H](c2ccccc2)[C@H]1CNC(=O)c1cccc(F)c1	-54	8	-15	.	.	.	.
C/C=C/c1ccc2c(c1)O[C@@H](CN(C)Cc1ccc(F)cc1)[C@H](C)CN([C@H](C)CO)S2(=O)=O	-52	25	119*	98*	110*	52*	105*
C[C@H]1CN([C@@H](C)CO)C(=O)c2cc(C#Cc3ccccc3F)cnc2O[C@@H]1CN(C)C(=O)C1CCC1	-53	5	97*	104*	44	30	45*
CC(C)CC#Cc1ccc2c(c1)O[C@H](CN(C)C(=O)NC(C)C)[C@H](C)CN([C@H](C)CO)S2(=O)=O	-27	1	63	.	.	.	.
O=C(C[C@H]1CC[C@@H]2[C@H](COC[C@H](O)CN2C(=O)Nc2ccc(Cl)c(Cl)c2)O1)NCc1ccc(Cl)cc1	-2	-52	111*	108*	13	?	89*
COc1ccc(-c2ccc([C@H]3[C@H](C#N)N(C(=O)NC4CCCC4)[C@H]3CO)cc2)cc1	-35	1	?	80	28	13	25
C[C@@H]1CCCCO[C@H](CN(C)S(=O)(=O)c2ccccc2)[C@H](C)CN([C@H](C)CO)C(=O)c2cc(NC(=O)Nc3cccc4ccccc34)ccc2O1	-71	2	108*	106*	110*	12	?
COc1ccc(-c2ccc([C@@H]3[C@@H](CO)N4C(=O)CN(C(=O)Cc5ccccn5)C[C@@H]34)cc2)cc1	-29	-6	.	.	.	.	.
CC(C)C#Cc1ccc2c(c1)O[C@@H](CN(C)Cc1cccnc1)[C@@H](C)CN([C@H](C)CO)S2(=O)=O	-21	5	?	99*	79	25	23
C[C@@H]1CN([C@@H](C)CO)C(=O)Cc2cc(NC(=O)C3CCCCC3)ccc2O[C@@H]1CN(C)CC1CC1	-8	-4	97*	21	10	3	7
C[C@H]1CN([C@@H](C)CO)S(=O)(=O)c2ccc(C#CCN(C)C)cc2O[C@@H]1CN(C)Cc1ccccn1	-51	-3	101*	97*	99*	4	12
COc1ccc(NC(=O)Nc2ccc3c(c2)C(=O)N([C@H](C)CO)C[C@H](C)[C@H](CN(C)C(=O)Nc2ccc4c(c2)OCO4)OCCCC[C@H](C)O3)cc1	-5	5	?	111*	66	-5	-12
CC(C)CC#Cc1ccc2c(c1)O[C@@H](CN(C)CC1CC1)[C@@H](C)CN([C@@H](C)CO)S2(=O)=O	-50	27	111*	110*	89	21	103*
CC(C)CC#Cc1ccc([C@@H]2[C@@H](CO)N3CCCCN(C(=O)c4ccc5c(c4)OCO5)C[C@@H]23)cc1	-43	-7	91	.	.	.	.
CO[C@H]1CN(C)C(=O)c2cc(NC(=O)c3ccc4c(c3)OCO4)ccc2OC[C@H](C)N(CC2CC2)C[C@H]1C	-22	.	16	.	.	.	.
COc1cccc(-c2cnc3c(c2)C(=O)N([C@@H](C)CO)C[C@@H](C)[C@@H](CN(C)C(C)=O)O3)c1	36	-1	-61	.	.	.	.
C[C@H](CO)N1C[C@H](C)[C@H](CN(C)Cc2ccc(C(=O)Nc3ccccc3N)cc2)OCc2cn(nn2)CCCC1=O	-7	.	78	.	.	.	.
CCCC#Cc1ccc2c(c1)O[C@H](CN(C)Cc1ccccc1)[C@H](C)CN([C@@H](C)CO)S2(=O)=O	-6	.	.	.	.	.	.
Cc1ccc(-c2ccc([C@@H]3[C@H]4CN(C(=O)c5ccc(F)cc5)CCCCN4[C@H]3CO)cc2)cc1	8	-6	111*	103*	66	32	85*
CC(C)NC(=O)N(C)C[C@H]1Oc2c(NC(=O)Nc3ccc(F)cc3)cccc2C(=O)N([C@H](C)CO)C[C@H]1C	3	-2	.	.	.	.	.
Cc1ccc(S(=O)(=O)Nc2cccc3c2O[C@@H](CN(C)C(=O)Nc2ccc(C(F)(F)F)cc2)[C@H](C)CN([C@H](C)CO)C3=O)cc1	34	3	47	.	.	.	.
CCS(=O)(=O)Nc1ccc2c(c1)C(=O)N(C)C[C@H](OC)[C@H](C)CN(C)[C@H](C)CO2	10	-5	29	.	.	.	.
C[C@@H]1CN([C@@H](C)CO)S(=O)(=O)c2ccc(C#Cc3ccncc3)cc2O[C@H]1CN(C)S(=O)(=O)c1ccccc1	-61	-2	82	.	.	.	.
CO[C@@H]1CN(C)C(=O)c2cc(NC(=O)C3CCCCC3)ccc2OC[C@@H](C)NC[C@@H]1C	-11	.	53	.	.	.	.
C[C@@H]1CCCCO[C@H](CN(C)S(=O)(=O)c2ccc(F)cc2)[C@@H](C)CN([C@H](C)CO)C(=O)c2cc(NC(=O)Nc3ccc(C(F)(F)F)cc3)ccc2O1	-71	.	103*	109*	79	16	51*
SMILES	Pf Dd2 growth	C diff HTS	T cruzi growth-1	T cruzi growth-2	T cruzi growth-3	3T3 cytotox	3T3 cytotox 2
CCC(=O)N[C@@H]1CC[C@H](CC(=O)NCCN2CCCCC2)O[C@H]1CO	-5	.	-78	.	.	.	.
COc1ccc(S(=O)(=O)N2CC[C@H]3[C@H](CO)Nc4ccc(C#Cc5ccccc5OC)cc4[C@H]32)cc1	-26	0	.	.	.	.	.
CCC(=O)N1CCCCN2[C@H](CO)[C@H](c3ccc(-c4ccc(F)cc4)cc3)[C@H]2C1	-5	4	93	.	.	.	.
C[C@H]1CN([C@@H](C)CO)C(=O)c2cc(NC(=O)Nc3ccc(C(F)(F)F)cc3)ccc2O[C@H]1CN(C)Cc1ccc(C(=O)Nc2ccccc2N)cc1	-64	25	.	.	.	.	.
C[C@H]1CN([C@@H](C)CO)C(=O)c2cc(C#CCc3ccccc3)cnc2O[C@H]1CN(C)CC1CC1	-57	.	57	.	.	.	.
CC(C)CC#Cc1ccc2c(c1)O[C@@H](CN(C)S(=O)(=O)c1ccc(F)cc1)[C@H](C)CN([C@H](C)CO)S2(=O)=O	-67	5	.	.	.	.	.
C/C=C/c1cnc2c(c1)C(=O)N([C@@H](C)CO)C[C@H](C)[C@H](CN(C)Cc1ccccc1F)O2	5	-2	.	.	.	.	.
CN(C)CC#Cc1ccc([C@@H]2[C@@H](CO)N3CCCCN(C(=O)Nc4cc(F)ccc4F)C[C@@H]23)cc1	-27	12	106*	101*	35	-17	45*
COc1ccc2c3c(n(C)c2c1)[C@@H](CO)N(CC1CC1)CC31CCN(C(=O)Nc2ccccc2)CC1	-73	-1	.	.	.	.	.
COc1ccc(NC(=O)N(C)C[C@@H]2Oc3ncc(/C=C/c4ccccc4)cc3C(=O)N([C@H](C)CO)C[C@@H]2C)cc1	-57	6	?	.	.	.	.

High-throughput results deposited in PubChem by Broad Institute.
